# Source: PubChem BioAssay (NCI)
# This is part of a sample that, as a whole, favours compounds with a hit. Of some 83,000 tested, about 20% had one in any assay.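 A percent growth of 40 corresponds to 60% growth inhibition; 0 means no net growth; -100 means all cells died. Active threshold: below 10.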 Unmarked numbers belong to inactive results. Active and inactive are the calls of the source.
# System: MDA-MB-468 breast
# Assay: NCI-60 one-dose screen, 48 h (100 = growth as untreated, 0 = no growth, -100 = all killed)
# Conditions: 10 µM unless noted
row,Compound,growth
1,CCOC(=O)Nc1ccc2nc(Sc3ccc(Cl)cc3)sc2c1,0.385% (active)
2,O=C1N/C(=C\c2ccccc2)c2ncccc21,96.2%
3,Nc1c(C(=O)Nc2ccccn2)sc2nc3c(cc12)CCCCC3,27.7%
4,Cc1cc(O)cc(-c2c(-c3ccnc(-c4cccnc4)c3)cnn2C)c1,48.1%
5,c1ccc(-c2cn3ccnc3c(-c3ccc4ncn(C5CCCCC5)c4c3)n2)cc1,45.6%
6,CC(=O)OC[C@]12CC[C@H]3[C@@H](C[C@H]4O[C@]45CC=CC(=O)[C@]35C)[C@]1(O)CC[C@@]2(O)[C@@](C)(O)C1CC(C)=C(C)C(=O)O1 (stereo not given in full),-52.8% (active)
7,COc1cc(C2CC(c3cc(Cl)c(C)cc3O)=NN2c2ccc(S(N)(=O)=O)cc2)cc(OC)c1OC (stereo not given),22.7%
8,Cc1ccccc1Nc1n[nH]c(Cc2ccccc2)n1,104%
9,O=C1C(Cl)=C(Nc2ccccc2)C(=O)C(Cl)=C1Nc1ccccc1,102%
10,COC1OC(COS(=O)OC)C(O)C(O)C1OS(=O)OC (stereo not given),96.4%
11,COc1cc(/C=C/C(=O)c2cccnc2Nc2ccc(F)cc2)cc(OC)c1OC,16.3%
12,CCCCCCCCCCCC(c1ccccc1)N(C)C (stereo not given),95.4%
13,CC(=O)N1N=C(c2ccc(C(F)(F)F)cc2)CC1c1ccc2c(c1)OCO2 (stereo not given),93.8%
14,Nc1ccc([N+](=O)[O-])cc1N=C/C=C/c1ccccc1,46.4%
15,COc1cc(C[C@H]2COc3cc(O)cc(O)c3C2=O)ccc1O,26.2%
